Hsp70 activator – transcriptional activators of Hsp70 | HeLa Hsp70 promoter luciferase reporter, luminescence; scaled: vehicle 0, proteasome-inhibitor control 100% | activation, % at 10 µM | 0.04% of 200,000 active | AID 1203;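 active = activation above the mean across all tested compounds plus 3 SD, cutoff set per campaign, cut at about 5.5% in these data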;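 note: 100% = MG132 at 30 µM as the positive control and 0% = DMSO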
APP 5'UTR act – APP 5'UTR luciferase reporter activation. SH-SY5Y APP 5'UTR luciferase reporter, luminescence; zero percent = DMSO vehicle wells. activation, % at 2 µM. 1% of 190,000 active;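 active = activation above a set limit, based on mean plus 3 SD of controls, cut at about 140% in these data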
NF-kB neuron act – raises NF-kB expression in human neuronal cells | fold change at 12.5 µM | 1.6% of 190,000 active | NF-kB reporter expression; hits give high values; in the data active = fold change above about 3.3
APP 5UTR inh – APP translation inhibition. 0.82% of 190,000 active. SH-SY5Y APP 5'UTR-luciferase reporter, luminescence. inhibition, % at 2 µM;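 active = inhibition above a set limit, derived from the sample mean plus 3 SD, cut at about 45% in these data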
Wee1 stabilizer – human Wee1 degradation inhibition, primary screen; AID 1321; 1.2% of 220,000 active; HeLa Luc-Wee1K328M stability, luciferase luminescence; 100% = proteasome inhibitor MG132 effect; reporter increase, % at 5 µM;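 active = activation above the mean of all tested compounds plus 3 SD, set per screening run, cut at about 8.8% in these data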;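 note: cells exposed to compound for 20 h before luminescence read; 0% = DMSO alone and 100% = MG132 at 30 µM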
Target sequence (P30291 whole entry K328M): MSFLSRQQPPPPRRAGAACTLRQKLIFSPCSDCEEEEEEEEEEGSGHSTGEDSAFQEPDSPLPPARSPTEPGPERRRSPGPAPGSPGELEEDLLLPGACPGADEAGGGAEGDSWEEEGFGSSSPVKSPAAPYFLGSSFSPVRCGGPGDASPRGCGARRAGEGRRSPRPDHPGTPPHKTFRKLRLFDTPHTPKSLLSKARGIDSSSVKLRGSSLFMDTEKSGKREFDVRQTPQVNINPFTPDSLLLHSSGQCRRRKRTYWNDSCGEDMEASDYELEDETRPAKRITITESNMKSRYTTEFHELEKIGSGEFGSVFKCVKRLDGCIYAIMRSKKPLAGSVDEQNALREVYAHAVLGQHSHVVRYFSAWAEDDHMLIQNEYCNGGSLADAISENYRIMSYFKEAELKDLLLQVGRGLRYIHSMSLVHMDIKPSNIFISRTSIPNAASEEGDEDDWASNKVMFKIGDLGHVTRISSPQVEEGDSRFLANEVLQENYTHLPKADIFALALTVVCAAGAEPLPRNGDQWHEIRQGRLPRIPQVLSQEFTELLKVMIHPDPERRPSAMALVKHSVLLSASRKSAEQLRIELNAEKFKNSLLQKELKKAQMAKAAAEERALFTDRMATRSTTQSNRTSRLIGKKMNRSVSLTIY
STAT1 act – STAT1 signaling activation | NIH 3T3 STAT1-luciferase reporter, IFN-gamma, luminescence; 100% = IFN-gamma alone, no compound | activation (% of control), % at 5.5 µM | 2.6% of 200,000 active | AID 932;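 active = activation above the screen-wide mean activation plus 3 SD, cut at about 130% in these data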;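 note: raw ratio to IFN-gamma control signal so 100% means no change and 0% no light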
Starred values were filed as active, the others as inactive; . = no result shown. Only some compounds are listed: those with a hit (about 4.8% of all), similar ones and a draw of the others.

SMILES	Hsp70 activator	APP 5'UTR act	NF-kB neuron act	APP 5UTR inh	Wee1 stabilizer	STAT1 act
O=C(Nc1nc2c(s1)CN(Cc1ccccc1)CC2)C1CCC1	0.0	9.4	1.85	-9.4	2.7	124.8
COc1ccc2c(C)c(Cl)c(=O)oc2c1	-0.3	-6.4	1.17	6.4	0.0	96.7
CCCCCCNC(=O)Nc1ccccc1	-0.2	14.4	1.78	-14.4	2.8	113.7
COc1ccc(NC(=O)c2cccs2)cc1	0.0	66.0	3.01	-66.0	-0.8	140.0*
COc1ccc(C(=O)COC(=O)CCN2C(=O)[C@@H]3[C@H](C2=O)[C@@H]2C[C@H]3C(Br)C2Br)cc1 (some centres undefined)	0.5	19.0	1.02	-19.0	-1.7	101.0
CC(=O)Nc1ccc(/C=C/c2ccc3c([N+](=O)[O-])cccc3n2)cc1	-0.2	64.7	1.09	-64.7	-2.8	135.8*
COCCn1nnnc1C(CC(C)C)N1CCN(c2cccc(OC)c2)CC1 (centres undefined)	-0.2	-15.4	5.79*	15.4	2.1	105.2
CC1CCCCN1S(=O)(=O)c1ccc(C(=O)Nc2ccccc2-c2nc3ccccc3[nH]2)cc1 (centres undefined)	0.1	-6.7	0.55	6.7	10.5*	93.5
O=C(COn1nnc2ccccc21)NCC1CCCCC1	-0.2	5.6	1.92	-5.6	-0.6	129.1*
C/C(=N/OCO/N=C(\C)c1ccccc1)c1ccccc1	-0.2	2.2	1.1	-2.2	-2.7	99.3
Cc1cc(C)n(-c2nc(Nc3ccccc3)nc(-n3nc(C)cc3C)n2)n1	0.9	-2.4	1.28	2.4	-0.3	105.1
Clc1ccc(-c2cc(CSc3cccc(Cl)c3)on2)cc1	0.3	.	1.26	.	2.5	97.8
c1ccc2c(c1)cnc1ccccc12	.	.	.	.	5.5	.
CC(=O)Nc1ccc(NC(=S)NC(=O)/C=C/c2ccc(Cl)cc2)cc1	-0.2	-8.3	1.09	8.3	-1.1	96.6
Cc1ccsc1C(=O)OCC(=O)N1CCc2ccccc2C1	0.1	63.0	1.09	-63.0	-1.2	144.1*
Cc1cc(NC(=O)CSc2nc(-c3ccccc3)cs2)no1	0.4	-5.2	1.01	5.2	0.4	103.5
COc1ccc(C2(O)CC3CCC(C2)N3c2cc(C)nc(-c3ccccc3)n2)cc1 (centres undefined)	-0.1	11.8	0.76	-11.8	1.2	102.8
CN(C)C(=O)CSc1nnc([C@H](Cc2ccccc2)NC(=O)OC(C)(C)C)o1	.	.	.	.	4.2	.
COc1ccc(NC(=O)/C=C/c2ccc3c(c2)OCO3)cc1	0.1	72.6	3.22	-72.6	-4.1	130.9*
C=CCNC(=O)c1ccc(-c2nc(-c3ccccc3)cs2)cc1	-0.1	56.9	2.08	-56.9	-0.8	145.8*
Cc1cc2cc(CNC(=S)NC3CCCCC3)ccc2[nH]1	-0.3	10.8	1.07	-10.8	9.9*	99.5
Cc1nc2nc(-c3ccccc3)cn2nc1C	0.3	97.7	4.74*	-97.7	-1.3	122.5
COc1ccc(/C=C/C(=O)c2ccc(O)cc2)cc1CN1CCOCC1	0.1	17.9	3.7*	-17.9	6.3	97.9
CCOC(=O)Cc1ccc(NC(=O)c2ccc(C(C)(C)C)cc2)cc1	-0.8	-70.7	0.36	70.7*	-0.3	66.8
CCOC(=O)c1c(C)n(CCNC(C)=O)c2ccc(O)cc12	0.3	13.4	1.03	-13.4	-2.7	100.0
SMILES	Hsp70 activator	APP 5'UTR act	NF-kB neuron act	APP 5UTR inh	Wee1 stabilizer	STAT1 act
COc1ccc(/C=C/c2nc3ccccc3n2C)cc1	-0.5	-19.2	0.85	19.2	-4.7	13.7
CC1(C)Cc2c(sc3ncnc(NNC(=S)NCc4ccccc4)c23)CO1	-0.3	-56.4	0.78	56.4*	4.8	97.7
NC(=O)COC(=O)c1cc(=O)[nH]c2ccccc12	.	.	.	.	3.5	.
CCOC(=O)Cn1cnc(-c2ccc([N+](=O)[O-])cc2)c1	-0.2	13.7	1.65	-13.7	1.6	136.4*
CC1=NC(C)Cc2ccccc21 (centres undefined)	0.3	9.6	1.06	-9.6	-0.8	96.6
CNC(=S)Nc1cc(OC)c(NC(=O)c2ccco2)cc1OC	-0.3	-9.6	1.16	9.6	9.9*	98.4
CCOC(=O)Cc1csc(NC(=O)Nc2ccc(F)cc2)n1	.	.	.	.	1.8	.
Cc1ccc(Nc2cnn(C34CC5CC(CC(CC(=O)O)(C5)C3)C4)c(=O)c2Cl)cc1C	-0.4	0.5	1.06	-0.5	1.7	97.8

High-throughput results deposited in PubChem BioAssay by several laboratories.
